Measurements: PubChem BioAssay (Tox21)
Records with an inconclusive call do not appear. Active and inactive are the calls of the source. Unless noted, calls come from the whole dose curve; as a rule, active = well fitted curve in the direction sought with a large enough effect in the repeat runs; inconclusive = weak or mixed curves; inactive = no such curve, though single readings can be large; an effect the other way counts as inactive or inconclusive.

Columns and labels:
[1] = qHTS assay for small molecule agonists of the p53 signaling pathway (AID 651631; calls by dose curve; note: nearly all actives have a fitted effect of over 15% in size)
How it was run: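 Testing took place in human colorectal HCT-116 cells with stable p53RE-driven beta-lactamase. After 16 h of compound exposure at 37 °C, a FRET substrate was added and fluorescence recorded 2 h later.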

[2] = qHTS assay for small molecules that induce genotoxicity in human embryonic kidney cells expressing luciferase-tagged ATAD5 (AID 651632); note: nearly all actives have a fitted effect of over 15% in size
How it was run: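 Luminescence read-out: after 16 hr compound exposure at 37C, ATAD5-luciferase HEK293T cells received Amplite, 30 min RT, then CCD imaging. A rise in signal marks genotoxic stress.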

[3] = qHTS assay for small molecule agonists of the p53 signaling pathway - cell viability (AID 651633; calls by dose curve; note: series mostly up to about 83 µM; nearly all actives have a fitted effect of over 30% in size)
How it was run: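 p53RE-bla cells, seeded at 4,000 per well and rested 5 h at 37 C/5% CO2, received compounds in DMSO for 16 h at 37 C. CellTiter-Glo was then added, and luminescence was read after 30 min at room temperature to gauge cytotoxicity.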

[4] = qHTS assay for small molecules that induce genotoxicity in human embryonic kidney cells expressing luciferase-tagged ATAD5 - cell viability (AID 651634; calls by dose curve; note: nearly all actives have a fitted effect of over 25% in size)
How it was run: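 HEK293T ATAD5-luc cells, 2,000/well; compound 15.5 hr, 37C/5% CO2; CellTiter-Fluor 30 min, 37C; fluorescence read.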

[5] = qHTS assay for small molecule disruptors of the mitochondrial membrane potential - cell viability (AID 720634; calls by dose curve;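 note: human HepG2 liver cancer cells; series mostly up to about 83 µM; nearly all actives have a fitted effect of over 20% in size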)
How it was run: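 Luminescence from CellTiter-Glo (ATP content) gave viability in HepG2 cells, read in the same wells as the MMP dye assay after 1 hr compound exposure at 37 C.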

[6] = qHTS assay to test for compound auto fluorescence at 590 nm (red) in HepG2 cells (AID 720674)
How it was run: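 Rose Bengal sodium served as the red fluorophore standard. HepG2 monolayers (overnight attachment, MEM with 10% FBS) were exposed to test compounds for 1 hr at 37 C and read at Ex 540/Em 590 nm.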

[7] = qHTS assay to test for compound auto fluorescence at 535 nm (green) in HepG2 cells (AID 720675)
[8] = qHTS assay to test for compound auto fluorescence at 460 nm (blue) in HEK293 cells (AID 720678)
How it was run: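 Measured: blue fluorescence (Ex 405/Em 460 nm) of compound-treated HEK293 cells, incubated overnight at 37C with 5% CO2 and scaled to triamterene equivalents.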

[9] = qHTS assay to test for compound auto fluorescence at 590 nm (red) in HEK293 cells (AID 720679)
How it was run: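 Using HEK293 cells at 2,000 per well, the screen added 23 nL of each compound after cell attachment and incubated overnight (37C, 5% CO2). The plate reader then captured red-label fluorescence, Ex/Em 540/590nm.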

[10] = qHTS assay to test for compound auto fluorescence at 535 nm (green) in HEK293 cells (AID 720680)
[11] = qHTS assay to test for compound auto fluorescence at 460 nm (blue) in HEK293 cell free culture (AID 720681)
How it was run: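 Test compounds were pinned into cell-free culture medium (DMEM with 10% FBS) and fluorescence was read directly at Ex/Em 405/460 nm. Signals were expressed as fluorescence equivalents of triamterene, with DMSO vehicle as control.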

[12] = qHTS assay to test for compound auto fluorescence at 535 nm (green) in HEK293 cell free culture (AID 720682)
How it was run: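 DMEM + 10% FBS, cell-free; cpd or DMSO pinned in; Ex485/Em535 read; output as fluorescein-equivalent signal.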

[13] = qHTS assay to test for compound auto fluorescence at 590 nm (red) in HEK293 cell free culture (AID 720683)
How it was run: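 Tox21 10K library compounds were pinned into cell-free DMEM with 10% FBS and fluorescence was read at excitation 540 nm. Activity is expressed as Rose Bengal sodium equivalency.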

[14] = qHTS assay to test for compound auto fluorescence at 590 nm (red) in HepG2 cell free culture (AID 720684)
How it was run: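 Ex 540 / Em 590 nm read of compound in cell-free MEM (10% FBS). Rose Bengal sodium reference.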

[15] = qHTS assay to test for compound auto fluorescence at 460 nm (blue) in HepG2 cell free culture (AID 720685)
How it was run: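 Cell-free plates of MEM plus 10% FBS received 23 nL compound or DMSO vehicle; blue-channel (405/460 nm) intensity scored against triamterene as reference fluorophore.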

[16] = qHTS assay to test for compound auto fluorescence at 535 nm (green) in HepG2 cell free culture (AID 720686)
[17] = qHTS assay to test for compound auto fluorescence at 460 nm (blue) in HepG2 cells (AID 720687)
How it was run: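 Cells (2,000/well in MEM with 10% FBS) attached overnight at 37 C, then were exposed to compound or DMSO for 1 hr at 37 C, 5% CO2. Fluorescence read at Ex/Em 405/460 nm, expressed as triamterene-equivalent signal.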

[18] = qHTS assay for small molecule disruptors of the mitochondrial membrane potential (AID 720635)
How it was run: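 HepG2 cells (2,000/well) attached overnight at 37C, then took compound for 1 hr at 37C, 5% CO2. Mito-MPS dye was added for 30 min; fluorescence was read at 490/535 nm (monomers) and 540/590 nm (aggregates).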

[19] = molecular target: Glucocorticoid receptor (Homo sapiens) (UniProt P04150); test: qHTS assay to identify small molecule agonists of the glucocorticoid receptor (GR) signaling pathway (AID 720691; active = well fitted activation curve with a large enough effect in the signal ratio in the repeat runs, not every such curve was filed as active; the % refers to the signal ratio)
How it was run: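 HeLa GR-bla reporter line; cells pre-incubated 4 h, compound in DMSO 18 h at 37 C; LiveBLAzer B/G FRET substrate 2 h RT; fluorescence intensity read-out.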

[20] = molecular target: Glucocorticoid receptor (Homo sapiens) (UniProt P04150); test: qHTS assay to identify small molecule antagonists of the glucocorticoid receptor (GR) signaling pathway (AID 720692; active = well fitted inhibition curve with a large enough effect in the signal ratio in the repeat runs, not every such curve was filed as active; the % refers to the signal ratio)
How it was run: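 Read-out: beta-lactamase FRET substrate fluorescence, 2 h at room temperature, in HeLa cells stably carrying a GRE-driven bla reporter. Compounds were co-incubated with 5 nM dexamethasone agonist (final) for 18 h at 37 C.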

Measured: Potency

Chain of Glucocorticoid receptor (Homo sapiens) (P04150 whole entry, looked up): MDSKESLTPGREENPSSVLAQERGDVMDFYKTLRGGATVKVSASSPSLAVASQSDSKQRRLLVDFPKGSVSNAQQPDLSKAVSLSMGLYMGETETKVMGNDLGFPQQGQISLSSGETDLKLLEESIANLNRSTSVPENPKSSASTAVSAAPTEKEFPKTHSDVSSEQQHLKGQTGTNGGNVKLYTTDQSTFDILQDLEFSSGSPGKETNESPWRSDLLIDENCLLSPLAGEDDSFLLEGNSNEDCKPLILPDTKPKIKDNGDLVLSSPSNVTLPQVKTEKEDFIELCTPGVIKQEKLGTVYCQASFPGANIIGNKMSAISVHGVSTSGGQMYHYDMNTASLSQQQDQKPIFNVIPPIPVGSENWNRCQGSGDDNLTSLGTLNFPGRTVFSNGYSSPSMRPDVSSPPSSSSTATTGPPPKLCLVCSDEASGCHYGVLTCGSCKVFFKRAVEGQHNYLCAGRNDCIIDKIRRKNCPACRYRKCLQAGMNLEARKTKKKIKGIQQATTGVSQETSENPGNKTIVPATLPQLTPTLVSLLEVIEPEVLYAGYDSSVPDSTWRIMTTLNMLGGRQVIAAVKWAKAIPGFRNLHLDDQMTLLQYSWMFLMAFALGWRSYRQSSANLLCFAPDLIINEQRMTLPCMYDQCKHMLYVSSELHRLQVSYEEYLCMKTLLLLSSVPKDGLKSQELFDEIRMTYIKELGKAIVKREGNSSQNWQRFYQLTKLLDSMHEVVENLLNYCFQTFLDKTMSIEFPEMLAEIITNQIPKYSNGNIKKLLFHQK

O=C(CCl)NCO
inactive: [1] | [2] | [3] | [4] | [5] | [6] | [7] | [8] | [9] | [10] | [11] | [12] | [13] | [14] | [15] | [16] | [17]

C=C1CC[C@@]2(O)[C@H]3Cc4ccc(O)c5c4[C@@]2(CCN3CC2CC2)[C@H]1O5
inactive: [1] | [2] | [3] | [4] | [5] | [18] | [6] | [7] | [8] | [9] | [10] | [11] | [12] | [13] | [14] | [15] | [16] | [17] | [19]

COc1cccc([C@@]2(O)CCCC[C@@H]2CN(C)C)c1
inactive: [1] | [2] | [3] | [4] | [5] | [6] | [7] | [8] | [9] | [10] | [11] | [12] | [13] | [14] | [15] | [16] | [17] | [19] | [20]

Cc1cc(OC(=O)N(C)C)nn1C(=O)N(C)C
inactive: [1] | [2] | [3] | [4] | [5] | [18] | [6] | [7] | [8] | [9] | [10] | [11] | [12] | [13] | [14] | [15] | [16] | [17]

O=C(Cl)C(Cl)(Cl)Cl
inactive: [1] | [2] | [3] | [4] | [5] | [18] | [6] | [7] | [8] | [9] | [10] | [11] | [12] | [14] | [15] | [16] | [17] | [19]

O=C(Cl)CCl
inactive: [1] | [2] | [3] | [4] | [5] | [18] | [6] | [7] | [9] | [10] | [11] | [12] | [13] | [14] | [15] | [17]

N=C(N)[Se]
inactive: [1] | [2] | [3] | [4] | [5] | [18] | [6] | [7] | [9] | [10] | [11] | [12] | [13] | [15] | [16] | [17] | [19]
